# Compounds with a hit are over-represented: about 1.3% of the library has one in this group of screens.
# ugtP null kill – growth inhibition of ugtP-null S. aureus, primary screen, RN4220 ugtP deletion, OD600 | 16 h | growth inhibition, % (no concentration beside the values) | 0.54% of 330,000 active | AID 1259309, 2017; in the data active = growth inhibition above about 68%;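 note: plate controls were untreated wells for no effect and antibiotic for full effect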
# MazF activator – activators of E. coli MazEF toxin-antitoxin RNase, primary screen, biochemical, fluorescence, uHTS; Endoribonuclease toxin MazF (Escherichia coli (strain K12)), P0AE70; activation, % at 20 µM; 0.32% of 350,000 active; AID 504720, 2011; FAM/BHQ RNA-DNA oligo cleavage fluorescence, 5 h; in the data active = activation above about 50%
# Sa RN4220 lethal – growth inhibition of S. aureus RN4220, primary screen, OD600; 16 h; inhibition, % (test concentration not listed); 0.33% of 330,000 active; AID 1259311, 2017; in the data active = inhibition above about 85%;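 note: plate controls were untreated cells for no effect and reference antibiotic for full effect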
# Mtb hypoxia inh – PubChem AID 1159583. M. tuberculosis hypoxia-regulated fluorescent reporter, fluorescence. 0.1% of 300,000 active. fluorescence inhibition, % (concentration not given with the values); in the data active = fluorescence inhibition mostly above about 23%, no sharp cut-off; inactive = mostly below about 17%
# PfHsp40 rescue – rescue of yeast from PfHsp40 toxicity, primary screen, S. cerevisiae, ATP luminescence. AID 504582, 2011. growth rescue, % at 12.5 µM. S. cerevisiae expressing PfHsp40, growth rescue. 0.68% of 340,000 active; in the data active = growth rescue above about 28%, passing the limit was not always enough;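 note: yeast W303a lacking pdr1 and pdr3 grown in galactose medium; growth measured after three days at 30 °C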
# TcdB GH inh – TcdB glycohydrolase inhibitors, primary screen, biochemical, single point, plate reader | AID 652162, 2013 | Toxin B (Clostridioides difficile), P18177 | inhibition, % at 9.99 µM | 0.24% of 350,000 active | TcdB glycohydrolase enzymatic assay; in the data active = inhibition above about 10%
# Starred values were filed as active, the others as inactive; / = no result shown; + = active, no number; ! = not confirmed by another sample.
SMILES,ugtP null kill,MazF activator,Sa RN4220 lethal,Mtb hypoxia inh,PfHsp40 rescue,TcdB GH inh
Cc1cccc(/C=C/C(=O)c2cc(Br)ccc(=O)c2O)c1,99*,-6,99*,/,11,/
CCn1c(=O)c(C(=O)Nc2ccccc2S(N)(=O)=O)c(O)c2ccccc21,-17,8,5,/,1,/
CC(C)NC(=O)N(C)C[C@@H]1Oc2ncc(C#Cc3ccccc3F)cc2C(=O)N([C@@H](C)CO)C[C@H]1C,/,/,/,/,/,0
O=C(COc1ccc2ccccc2c1)Nc1cccc(C(=O)Nc2ccccc2C(=O)O)c1,19,0,30,5,37*,/
Cn1ncc2c(O/N=C(\N)c3ccc(C(C)(C)C)cc3)ncnc21,/,1,/,/,73*,/
O=C(O)c1ccc(N/N=C/c2ccc(-c3ccccc3)cc2)cc1,/,-16,/,/,0,1
O=C1c2ccccc2CCCC12N=NCC2c1cccc2ccccc12 (configuration not stated),5,-3,-15,14,109*,/
O=[N+]([O-])c1ccc(O)c(-c2cc(C(F)(F)F)nc(-c3ccccc3)n2)c1,99*,1,100*,/,-1,0
CCN(C[C@H]1N[C@@](Cc2ccccc2)(C(=O)OC)[C@H]2C(=O)N(Cc3ccccc3)C(=O)[C@@H]12)C(=O)Nc1ccc(C)cc1,-2,-4,-1,-5,2,0
Cc1nc(-c2cccc(NC(=O)C(C)Oc3ccccc3)c2)cs1 (configuration not stated),100*,-4,99*,13,1,1
CC(=NO)C1CC(CC(=O)O)C1(C)C (configuration not stated),-1,/,4,-1,/,/
O=C(NN=Cc1cc2c(cc1Cl)OCO2)c1ccncc1,3,/,4,/,/,/
CN(C)CC(=O)N1[C@@H]2c3ccc(-c4ccncc4)c(=O)n3C[C@H]1[C@H](CO)[C@H]2C(=O)NC1CCC1,/,/,/,/,/,0
N#Cc1cccc(-c2ccc(C3[C@H]4CNC[C@@H]3N4C(=O)Nc3ccc(F)cc3)cc2)c1 (some centres not stated),/,/,/,/,/,-1
O=C(c1cccc(C(F)(F)F)c1)C1CCCN(Cc2ncc[nH]2)C1 (configuration not stated),-3,3,5,9,14,1
CCN1C(=O)NC(=O)/C(=C\c2cn(CC(=O)N3CCCCC3C)c3ccccc23)C1=O (configuration not stated),4,+,0,2,-1,/
Cc1ccccc1C1C(C#N)=C2N=C(N)c3c(sc4c3CCCCC4)N2C2=C1C(=O)CC(C)(C)C2 (configuration not stated),-29,165*,-7,-2,0,/
COc1ccc2nc(SCC(C)=O)c(C#N)cc2c1,16,934*,11,8,3,/
Cc1nc(-c2cccc(NS(=O)(=O)c3ccc4ccccc4c3)c2)cs1,91*,-13,18,3,0,/
COc1ccc(C=NNc2cc(C)nc(N3CCOCC3)n2)c(OC)c1,-3,/,1,6,/,/
O=[N+]([O-])c1ccc(-c2nnc(-c3ccccc3)c(NCCCO)n2)cc1,-1,0,5,1,-1,/
O=C1CN(C(=O)COC(=O)c2ccc(Br)o2)c2ccccc2N1,1,0,7,26*,0,-4
COc1cc(C(=O)Nc2cc(S(=O)(=O)N3CCOCC3)ccc2N2CCOCC2)cc(OC)c1C,6,-4,1,9,2,1
COc1ccccc1N(CCC#N)C(=O)CSc1nnc2ccccn12,3,4,0,24,-1,-3
CC(=O)Nc1ccc(C(=O)OCC(=O)c2cccc([N+](=O)[O-])c2)cc1,/,1,/,/,0,/
SMILES,ugtP null kill,MazF activator,Sa RN4220 lethal,Mtb hypoxia inh,PfHsp40 rescue,TcdB GH inh
COc1ccc(C(=O)C=Cc2ccc(O)cc2)c(O)c1CC=C(C)C,73,/,27,7,/,/
CCC(=O)N1C[C@@H]2[C@H](c3ccccc31)[C@H](CO)N2Cc1ccccc1F,/,/,/,/,/,0
COC(=O)c1c(-c2ccc(OC)cc2)sc2ccc(-c3ccc4c(c3)OCO4)cc12,6,4,1,2,-1,0
O=C(OCCN1CCCC1)C1(c2ccccc2)CCCC1,21,-17,20,5,50*!,/
COC(=O)c1c(NC(=O)c2ccc(C(=O)c3ccccc3)cc2)sc2c1CC(C)(C)NC2(C)C,/,20,/,/,/,1
O=C(CSc1nnc(-c2ccccn2)o1)Nc1ccc(F)cc1,3,1,0,2,-1,2
COc1cccc(NC(=O)C[C@H]2CC[C@@H]3[C@H](COc4ccc(NC(=O)C5CCCCC5)cc4C(=O)N3C)O2)c1,/,/,/,/,/,-2
CCCCCc1ccc(OCCCC[n+]2cccc(C)c2)c(CCCCC)c1,/,0,/,/,95*,4
CCN1C(=O)C2C(c3ccc(-c4ccc(OC)cc4)c(OC)c3)N3CCC[C@@]3(C(=O)OC)C2C1=O (some centres not stated),3,/,3,2,/,/
COc1cc(Cc2cnc(N)nc2N)cc(OC)c1OC,100*,7,98*,-1,2,1
O=c1oc2ccccc2c(O)c1/C=C1\C=Nc2ccccc21,29,29,37,10,110*,/
CCCN(CCC)c1nc(-c2ccccn2)nc2ccccc12,100*,0,99*,/,2,1
O=C(COC(=O)c1ccccc1NCCO)NCC1CCCCC1,2,9,3,31*,0,0
C[n+]1c(-c2ccccc2)cc2c(=Cc3ccccc3)c3ccccc3n21,/,19,/,/,170*,0
O=C(NC(C(=O)NN=Cc1cc([N+](=O)[O-])ccc1O)c1n[nH]c(=O)c2ccccc12)c1ccccc1 (configuration not stated),52,/,81,3,/,/
COC(=O)COc1ccc(-c2ccccc2)cc1C=O,13,6,7,6,64*,1
O=C(Nc1ccc(F)cc1)NC1(C(=O)NCc2ccc3c(c2)OCO3)CCCCC1,100*,10,37,10,1,/
COc1ccc(/C=C/C(=O)NC(=S)NNC(=O)c2c(-c3ccccc3)noc2C)cc1,/,-6,/,/,-1,/
COc1ccc(N(C(=O)c2ccncc2)S(=O)(=O)c2ccccc2)cc1,5,3,5,3,340*,0
COc1ccc(CN(C)C(=O)C2CCN(S(=O)(=O)c3cccs3)CC2)cc1F,2,-7,6,11,69*,3
CCCCCC1CCC(c2ccc(/C(N)=N/O)cc2)CC1 (configuration not stated),100*,13,-5,3,21,0
Clc1ccc(CSC(Cn2ccnc2)c2ccc(Cl)cc2Cl)cc1 (configuration not stated),85,8,97*,/,147*,0
Cc1c(C(=O)N(Cc2ccccc2)Cc2cccs2)cnn1-c1ccc(Cl)cc1,/,4,/,/,117*,2
CCOC(=O)c1ccc(N=c2sc(C(=O)OC)cc(=O)n2CCCN2CCOCC2)cc1,-1,9,-11,6,1,11*!
CCc1cccc2sc(N3CCN(C(=O)c4ccc([N+](=O)[O-])o4)CC3)nc12,99*,1,100*,/,39*,/
CNC(=O)N(O)C1N(N=Cc2ccc(SC)cc2)C(=S)SC1(C)C (configuration not stated),10,/,2,-1,/,/
CCCNC(=O)Nc1ccc2c(c1)C(=O)N(C)C[C@H](OC)[C@H](C)CN(C(C)=O)[C@H](C)CO2,/,/,/,/,/,0

# Bioassay records deposited in PubChem by several laboratories.
